Out of some 52,000 compounds screened, about 1,700 (3.3%) were called active. Many of the other results were omitted from the sample, so actives are more common in it than they were. A number with no mark means an inactive call. Cut-off read from the data, not from the text of the source: active = survival mostly below about 52% (no sharp cut-off); inactive = mostly above about 56%.
Test system: Wild type
Assay: growth inhibition of S. aureus wild type versus tarO mutant, primary screen, teichoic acid synthesis inhibitors, RN4220, OD600 (AID 463173)
Conditions: S. aureus RN4220 wild type/DeltatarO growth, OD600, 18 h, stronger effect = lower value, screened at 18.75 µg/mL (by protocol)

First: O=[N+]([O-])c1ccc(S(=O)(=O)N2CCn3cccc3C2c2ccccc2F)cc1 (stereo not given)
Second: CC1CCN(S(=O)(=O)c2ccc3c(ccc(=O)n3CC(=O)NCc3ccccc3)c2)CC1
The survival of the first is higher: 132% for the first, 22% for the second.

Compared with `Cn1nc(C(=O)N2CCN(c3cccc(Cl)c3)CC2)c2c1-c1ccccc1S(=O)(=O)C2`, `O=C(c1cc2nc(-c3ccccc3)cc(-c3ccccc3)n2n1)N1CCCC1` is higher in survival: 46% for the first, 100% for the second.

Going from `COc1ccc(C2=C/C(=C/c3ccco3)C(=O)O2)cc1` to `COc1ccc(Nc2nc(-c3ccc(C)cc3)nc3ccccc23)c(OC)c1`, the survival falls from 117% to 70%.

First: Cc1cccc(CCNC(=O)CN(c2ccc(C(C)C)cc2)S(=O)(=O)c2c(C)nn(C)c2C)c1
Second: CCC(=O)N1CCc2cc(Br)cc(S(=O)(=O)CCC(=O)NCCc3cccc(C)c3)c21
The survival of the first is higher: 87% for the first, 45% for the second.

Compared with `CC(=O)Nc1ccc(NC(=O)Cn2c(=O)ccc3cc(S(=O)(=O)N4CCC(C)CC4)ccc32)cc1`, `Cc1ccc(NC(=O)Cn2c(=O)ccc3cc(S(=O)(=O)N4CCC(C)CC4)ccc32)cc1Cl` is lower in survival: 91% for the first, 88% for the second.

Compared with `CC1CCN(C(=O)Cn2c(=O)oc3cc(S(=O)(=O)N4CCCCC4)ccc32)CC1`, `CC1CCN(S(=O)(=O)c2ccc3c(c2)oc(=O)n3CC(=O)N2CCCCC2)CC1` is lower in survival: 83% for the first, 76% for the second.

First: CCc1ccc(NC(=O)Cn2c(=O)ccc3cc(S(=O)(=O)N4CCCC4)ccc32)cc1
Second: CCc1ccccc1NC(=O)Cn1c(=O)ccc2cc(S(=O)(=O)N3CCCC3)ccc21
The survival of the first is higher: 148% for the first, 64% for the second.

Going from `CC1CCN(S(=O)(=O)c2ccc3c(ccc(=O)n3CC(=O)NCc3ccc(Cl)cc3)c2)CC1` to `CCOc1ccccc1NC(=O)Cn1c(=O)ccc2cc(S(=O)(=O)N3CCC(C)CC3)ccc21`, the survival rises from 59% to 65%.

Going from `Cc1ccc(NC(=O)Cn2c(=O)ccc3cc(S(=O)(=O)N4CCCC4)ccc32)cc1C` to `Cc1ccc(NC(=O)CN2C(=O)C(C)(C)c3cc(S(=O)(=O)N4CCCCC4)ccc32)c(Br)c1`, the survival falls from 88% to 63%.

Compared with `CN(C1CCCCC1)S(=O)(=O)Cc1ccccc1`, `COc1ccc(C(=O)N(CC(=O)NC2CCCC2)C2CCCCC2)cc1OC` is higher in survival: 94% for the first, 106% for the second.

First: CC1=C(c2ccc(C)cc2)S(=O)(=O)N(Cc2ccc(C(=O)Nc3ccc(F)cc3C)cc2)C1=O
Second: Cc1ccc(CNC(=O)c2ccc3c(c2)NC(=O)C(CS(=O)(=O)Cc2cccc(F)c2)N3)cc1 (stereo not given)
The survival of the first is higher: 135% for the first, 117% for the second.

Compared with `COc1cccc(NC(=O)Cn2c(=O)n(CCc3cccc(C)c3)c(=O)c3ccccc32)c1`, `Cc1cc(C)c(NC(=O)Cn2c(=O)n(CCC(=O)N3CCc4ccccc4C3)c(=O)c3ccccc32)c(C)c1` is higher in survival: 82% for the first, 83% for the second.

Going from `CSc1ccc(CCNC(=O)CCc2c(C)nc3cc(-c4ccccc4)nn3c2C)cc1` to `CC(=O)c1cccc(Nc2nc(-c3cccc(C)c3)nc3ccccc23)c1`, the survival falls from 86% to 31%.

Going from `CCC(=O)N1CCc2cc(S(=O)(=O)N(C)c3cccc(C)c3)ccc21` to `COc1ccc(C)cc1NC(=O)CN1C(=O)CCc2cc(S(=O)(=O)N3CCOCC3)ccc21`, the survival rises from 86% to 128%.

First: CCOC(=O)c1ccc(-n2c(C)nc3c(cnn3-c3ccc(Cl)cc3)c2=O)cc1
Second: CCc1nc2c(cnn2-c2ccccc2)c(=O)n1-c1ccc(Br)cc1
The survival of the first is lower: 71% for the first, 108% for the second.

Compared with `COc1cccc(-n2c(C)nc3c(cnn3-c3ccc(C)c(C)c3)c2=O)c1`, `COc1ccc(-n2c(C)nc3c(cnn3-c3ccc(C)c(C)c3)c2=O)cc1Cl` is higher in survival: 54% for the first, 118% for the second.

Going from `CCc1nc2c(cnn2-c2ccc(C)cc2)c(=O)n1Cc1ccccc1` to `Cc1nc2c(cnn2-c2ccccc2)c(=O)n1-c1ccccc1`, the survival rises from 22% to 126%.

First: Cc1c(C(=O)OCC2CCCCC2)[nH]c2c1C(=O)CC(c1ccccc1Cl)C2 (stereo not given)
Second: CCOC(=O)c1ccccc1NC(=O)C(=O)Nc1ccc2nc3n(c(=O)c2c1)CCCCC3
The survival of the first is lower: 92% for the first, 123% for the second.

Compared with `Cc1oc2ncn(CC(C)C)c(=O)c2c1C(=O)NCCCN(C)Cc1ccccc1`, `COc1cccc(-c2cc(C(=O)NCc3ccccc3)no2)c1` is higher in survival: 76% for the first, 85% for the second.

Compared with `Cc1cc2nsnc2c(S(=O)(=O)NCC(=O)O)c1C`, `Cc1nc(CC(=O)Nc2ccc(C)c(C)c2)cs1` is lower in survival: 99% for the first, 80% for the second.

Compared with `CC1CCCc2sc3nc(SCC(=O)c4ccc(Br)cc4)nc(N)c3c21` (stereo not given), `CCN(CC)C(=O)Cn1c(=O)n(-c2ccc(Cl)cc2)c(=O)c2c3c(sc21)CCC3` is higher in survival: 66% for the first, 73% for the second.

Compared with `CCCCCCSc1ncc(C#N)c(N)n1`, `CCCCCNC(=O)C(=O)NCC(c1ccc2c(c1)OCO2)N1CCOCC1` (stereo not given) is lower in survival: 119% for the first, 68% for the second.

First: O=C(/C=C/c1ccc(Cl)cc1)N1CCC(c2nc3ccccc3o2)CC1
Second: C/C=C/C(=O)N1CCCC(c2nc(-c3cccc(OC)c3)no2)C1 (stereo not given)
The survival of the first is higher: 120% for the first, 95% for the second.

`CCCCN1C(=O)c2[nH]nc(-c3ccccc3O)c2C1c1ccc(OCc2ccccc2)c(OC)c1` (stereo not given) and `CCCN1C(=O)c2[nH]nc(-c3ccccc3O)c2C1c1ccc(OCc2ccccc2)c(OC)c1` (stereo not given) are the same in survival: 64% for the first, 64% for the second.

Compared with `COCCN1C(=O)c2[nH]nc(-c3ccccc3O)c2C1c1ccc(OCc2ccccc2)c(OC)c1` (stereo not given), `COCCCN1C(=O)c2[nH]nc(-c3ccccc3O)c2C1c1ccc(OC)cc1` (stereo not given) is higher in survival: 43% for the first, 85% for the second.

Compared with `CCCCOc1cccc(C2c3c(-c4cc(C)ccc4O)n[nH]c3C(=O)N2CCOC)c1` (stereo not given), `COCCCN1C(=O)c2[nH]nc(-c3cc(C)ccc3O)c2C1c1ccc(F)cc1` (stereo not given) is higher in survival: 25% for the first, 92% for the second.

Compared with `O=C1NC(NS(=O)(=O)c2ccccc2)(C(F)(F)F)C(=O)N1c1ccc(F)cc1` (stereo not given), `Fc1ccc(Nc2nc(SCc3ccc(Cl)cc3)nc3ccccc23)cc1` is higher in survival: 76% for the first, 90% for the second.

First: COc1ccc(Cl)cc1NC(=O)CN1C(=O)C(C)(C)c2cc(S(=O)(=O)N3CCCCC3)ccc21
Second: COc1ccc(NC(=O)CN2C(=O)CCc3cc(S(=O)(=O)N4CCOCC4)ccc32)c(OC)c1
The survival of the first is higher: 81% for the first, 66% for the second.

Going from `CC(=O)Nc1ccc(NC(=O)CSc2nccn2Cc2ccc3c(c2)OCO3)cc1` to `CCOC(=O)c1nc(Nc2ccc(C(C)=O)cc2)c2ccccc2n1`, the survival rises from 72% to 81%.

Compared with `NCc1ccc2[nH]c(=O)[nH]c2c1`, `CCOc1ccccc1-c1nc(=S)[nH][nH]1` is higher in survival: 104% for the first, 110% for the second.

First: Cc1ccc(OCCCCn2c(-c3ccc(Cl)cc3)nc3ccccc3c2=O)cc1
Second: COC(=O)c1ccc(Nc2nc(-c3ccccc3Cl)nc3ccccc23)cc1
The survival of the first is higher: 67% for the first, 36% for the second.

First: OCCNc1nc(-c2cccnc2)nc2ccccc12
Second: Oc1cccc(Nc2nc(-c3ccccc3)nc3ccccc23)c1
The survival of the first is higher: 119% for the first, 19% for the second.

Going from `CCOC(=O)c1nc(Nc2cccc(C)c2)c2ccccc2n1` to `COc1ccc(Nc2nc(-c3ccccc3F)nc3ccccc23)cc1OC`, the survival falls from 83% to 71%.

Going from `Cc1cn2c(=O)cc(COc3cccc(NC(=O)c4ccccc4Cl)c3)nc2s1` to `Cc1ccc(C)n1-c1c(C(=O)NCC(C)c2ccccc2)sc2ncccc12` (stereo not given), the survival falls from 88% to 73%.

Compared with `CCOC(=O)C1(CC)C(=O)OC(C(=O)NC2CCCCC2)C1C` (stereo not given), `Cc1ccc(NCc2cccn2-c2nnc(N3CCC(C(=O)NC(C)C)CC3)s2)cc1` is higher in survival: 112% for the first, 121% for the second.

In the case of `Cc1ccc(-n2c(SCc3ccccc3F)nc3[nH]ncc3c2=O)cc1C`, the survival is reported as 80%.

With `Cc1ccc(NC(=O)Cn2c(=O)ccc3cc(S(=O)(=O)N4CCCC4)ccc32)cc1N(C)C` the survival was 0% (active).
`CC1CCN(S(=O)(=O)c2ccc3c(c2)oc(=O)n3CC(=O)O)CC1` was tested, and the survival was -3% (active).
In the case of `CC1CCN(S(=O)(=O)c2ccc3c(ccc(=O)n3CC(=O)Nc3ccc(C(C)C)cc3)c2)CC1`, the survival is reported as -2% (active).
`Cc1ccc(CNC(=O)Cn2c(=O)ccc3cc(S(=O)(=O)N4CCC(C)CC4)ccc32)cc1` was tested, and the survival was 10% (active).
`CCOc1ccccc1NC(=O)Cn1c(=O)ccc2cc(S(=O)(=O)N3CCCC3)ccc21` was tested, and the survival was -3% (active).
With `CCc1cccc(-n2c(C)nc3c(cnn3-c3ccc(Cl)cc3)c2=O)c1` the survival was -2% (active).
`CCc1cccc(-n2c(C)nc3c(cnn3-c3ccc(C)c(C)c3)c2=O)c1` was tested, and the survival was 2% (active).
For `CCc1nc2c(cnn2-c2ccc(C)cc2)c(=O)n1-c1ccc(C)cc1`, the survival was 18% (active).
`CCCCCCSc1nc(N)c2c3c(sc2n1)CCCC3C` (stereo not given) was tested, and the survival was -2% (active).
`CCCCN1C(=O)c2[nH]nc(-c3ccccc3O)c2C1c1cc(Br)c(O)c(OC)c1` (stereo not given) was tested, and the survival was 10% (active).
In the case of `COCCN1C(=O)c2[nH]nc(-c3ccccc3O)c2C1c1ccc(Cl)c(Cl)c1` (stereo not given), the survival is reported as 3% (active).
For `COCCN1C(=O)c2[nH]nc(-c3cc(C)ccc3O)c2C1c1ccc(C(C)C)cc1` (stereo not given), the survival was 11% (active).
With `Cc1ccc(Cl)cc1NC(=O)CN1C(=O)C(C)(C)c2cc(S(=O)(=O)N3CCCCC3)ccc21` the survival was 1% (active).
For `COc1ccc(OC)c(NC(=O)CN2C(=O)CCc3cc(S(=O)(=O)N4CCCCC4)ccc32)c1`, the survival was 0% (active).
With `CCC(=O)OCCCNc1nc(-c2ccc(Cl)cc2)nc2ccccc12` the survival was -2% (active).
`Cc1cccc(Nc2nc(-c3ccccc3)nc3ccccc23)c1` was tested, and the survival was -1% (active).
For `COC(=O)c1ccc(Nc2nc(-c3ccc(C)cc3)nc3ccccc23)cc1`, the survival was 7% (active).
With `Oc1ccc(Nc2nc(-c3ccc(Cl)cc3)nc3ccccc23)cc1` the survival was 3% (active).
In the case of `COc1cc(Nc2nc(-c3ccc(OC)c(OC)c3)nc3ccccc23)cc(OC)c1`, the survival is reported as 0% (active).
